D2 PAM-1: potentiates the human D2 dopamine receptor allosterically | DiscoveRx D2 beta-arrestin cells, luminescence, 90 min; 100% = 57 uM dopamine signal | potentiation, % (concentration not given with the values) | 0.23% of 360,000 active | AID 624464; in the data active = potentiation above about 50%; inconclusive = mostly about 30% to 49%
Target sequence (P14416 whole entry, looked up): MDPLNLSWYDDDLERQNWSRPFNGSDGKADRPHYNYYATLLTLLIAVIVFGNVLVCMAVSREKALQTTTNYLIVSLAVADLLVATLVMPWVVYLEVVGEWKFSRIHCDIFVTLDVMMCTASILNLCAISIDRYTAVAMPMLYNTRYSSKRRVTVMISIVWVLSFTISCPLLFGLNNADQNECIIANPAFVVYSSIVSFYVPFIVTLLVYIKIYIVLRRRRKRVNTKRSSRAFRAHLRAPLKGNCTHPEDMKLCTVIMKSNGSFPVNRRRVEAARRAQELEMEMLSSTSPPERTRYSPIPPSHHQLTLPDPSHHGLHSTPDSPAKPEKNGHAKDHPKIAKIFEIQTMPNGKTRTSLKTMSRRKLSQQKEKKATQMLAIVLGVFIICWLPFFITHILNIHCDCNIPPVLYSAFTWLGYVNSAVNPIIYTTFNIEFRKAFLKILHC
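D2 cells co-treated with compound plus 50 nM dopamine (EC20) for 90 min at 37 deg C to detect potentiation. Beta-arrestin recruitment was read as enzyme-fragment luminescence after 1 h at ambient temperature. Full response was set by 57 uM dopamine.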
D2 ag-1: activates the human D2 dopamine receptor | 0.084% of 360,000 active | P14416 | activation, % (no concentration beside the values) | DiscoveRx PathHunter D2 beta-arrestin, luminescence, 90 min; 100% = 57 uM dopamine signal; in the data active = activation above about 40%; inconclusive = between about 15% and that limit
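Agonist mode: compounds alone added to overnight-plated D2 PathHunter cells for 90 min at 37 C, with 57 uM final dopamine (EC100) defining full response. Beta-arrestin recruitment detected by chemiluminescent reagent, read after 1 h at ambient temperature.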
D2 PAM-2: positively modulates the human D2 dopamine receptor allosterically; P14416; HEK293 T-REx D2, calcium flux, EC20 dopamine potentiation; potentiation, % at 10 µM; 0.34% of 340,000 active; AID 485347;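 active = potentiation over 3 SD above the plate norm, cut at about 30% in these data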
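Potentiation of an EC20 dopamine calcium response is measured in a force-coupled, tetracycline-inducible Hek293 Trex D2 line. Compound-only kinetic reads over 180 s flag agonists before dopamine addition.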
D2 ag-2: activates the human D2 dopamine receptor. HEK293 T-REx D2 cells, calcium flux agonist mode. activation, % at 2 µM. 0.53% of 340,000 active;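 active = activation over 3 SD above normal in the single-dose calcium agonist read, cut at about 30% in these data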
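Agonism is scored from calcium flux in a force-coupled, inducible HEK293 cell line expressing D2, read kinetically for 180 s after compound addition against dopamine controls.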
D2 antag: antagonizes the human D2 dopamine receptor; P14416; AID 485344; inhibition, % at 10 µM; HEK293 TREx D2 cells, calcium flux, dopamine EC80; 2% of 340,000 active; in the data active = inhibition above about 30%; inactive = below that, where a call was filed
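Inhibition of EC80 dopamine-driven calcium flux, recorded kinetically, defines activity here; cells are a tetracycline-induced HEK293 T-REx line expressing force-coupled D2.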
Hits are given with their value; - = inactive; ? = inconclusive; . = no result given; ! = not active in a repeat. This is a sample that favours compounds with a hit; in the whole collection about 2.4% have one here.

SMILES	D2 PAM-1	D2 ag-1	D2 PAM-2	D2 ag-2	D2 antag
CC1=CC(C)(C(Cl)Cl)C(C)=CC1=O (configuration not stated)	-	-	69.6	-	-
COc1ccc(C2=NOC3(CC(=O)N(c4ccc(F)cc4)C3=O)C2)c(OC)c1 (configuration not stated)	-	-	-	-	-
COc1ccc(S(=O)(=O)N2CCN(C(=O)[C@@H]3CCC(=O)N3C3OC(=O)c4ccccc43)CC2)cc1 (some centres not stated)	-	-	-	-	52
Cc1nc(COc2ccc(C(=O)NCc3ccccc3CN3CCCCC3)cc2)cs1	-	-	-	-	-
O=C(CCc1ccccc1)NC(=S)Nc1cccc(Br)c1	79.7	?	-	-	-
CCN(CC(=O)Nc1ccccc1C(F)(F)F)C(=O)c1ccc2c(=O)n3c(nc2c1)CCC3	-	-	-	-	-
Cn1c(SCC(=O)Nc2ccc(Cl)cc2F)nnc1-c1ccco1	-	-	-	-	40
CC(C)[C@@H](C(=O)N1CCN(Cc2ccc3c(c2)OCO3)CC1)n1nnc2ccccc2c1=O	-	-	.	.	.
CN1CCN(C(=O)CCN2C(=O)/C(=C/c3cccc(Br)c3)SC2=S)CC1	-	-	-	-	31.0
CC1O[C@@H](OC2C(COC3OC(CO)C(O)[C@H](O)C3O)OC(OC3CC[C@]4(C)C(CC[C@@]5(C)[C@@H]4CC=C4[C@@H]6CC(C)(C)CC[C@]6(CO)C(O)C[C@]45C)C3(C)C)C(O)C2O)C(O)C(O)C1O (some centres not stated)	-	-	.	.	.
O=C(COC(=O)c1ccc(F)c(S(=O)(=O)N2CCOCC2)c1)c1ccc(Br)cc1	-	-	38	-	36
CCCOc1ccc(NC(=O)c2c(-c3ccccc3)noc2C)cc1	-	-	-	-	-
CCCCN(C(=O)c1ccc2c(c1)OCO2)C1CCS(=O)(=O)C1 (configuration not stated)	-	-	-	-	-
CCN(c1ccccc1)c1nnc(NC(=O)Nc2cccc(Cl)c2C)s1	.	.	-	-	.
Cc1ccc([N+](=O)[O-])cc1NC(=O)CN(C1CCCCC1)S(=O)(=O)c1ccc(Cl)cc1	-	-	-	-	53
CCOC(=O)C1(CC2CC2)CCN(Cc2ccc(C(=O)OC)cc2)CC1	-	-	-	-	71.8
Cc1cc(C)c(O)c(-c2cc(C(=O)Nc3ccc(S(=O)(=O)N4CCOCC4)cc3)[nH]n2)c1	-	-	36	-	-
C/C(CC(=O)N(C(C)C)C(C)C)=N\NC(=O)c1ccccc1Br	-	-	-	-	-
O=C1C2CCCN2C(=O)N1CCCCN1CCN(c2ccc(F)cc2)CC1 (configuration not stated)	-	-	-	-	39.6
CCOC(=O)c1sc(NC(=O)CSc2nc(C)cc(C)n2)c(C#N)c1C	-	-	-	-	-
C=C1CCN([C@@H](C)C(=O)OCc2cccc(C)c2)S(=O)(=O)c2ccccc21	-	-	-	-	31.0
N#CCCn1cc(/C=N/N=C2\NC(=O)C(CC(=O)O)S2)c(-c2ccc(F)cc2)n1 (configuration not stated)	-	-	-	-	35
COc1ccccc1N1CCN(C2CCCN(Cc3c(F)cccc3F)C2)CC1 (configuration not stated)	-	-	-	-	53
OCCC1CN(Cc2cccc3nonc23)CCN1C1CCCCC1 (configuration not stated)	-	-	-	-	37.7
Nc1c2c(nc3ccc(Br)cc13)N(C1CCCCC1)CC2	.	.	-	-	74.2
SMILES	D2 PAM-1	D2 ag-1	D2 PAM-2	D2 ag-2	D2 antag
Cc1ccc2c(c1)c(=O)c(C(=O)c1ccccc1)cn2Cc1ccccc1F	.	.	-	-	.
Cc1nc2ccccc2n2c(O)c(CC(=O)O)cc12	79.3	-	-	-	-
CC(C)CN(C(=O)Cn1nnc(-c2ccc(F)cc2)n1)C1CCS(=O)(=O)C1 (configuration not stated)	-	-	-	-	55
COc1ccccc1NC(=O)CSc1ccc(-c2ccccn2)nn1	-	-	-	-	-
CNC(=O)CSc1nnc(COc2ccc([N+](=O)[O-])cc2)n1C	-	-	.	-	75.9
Cc1ccc2c(C)c(C(=O)Nc3cccnc3)oc2c1C	-	-	.	.	.
CCOC(=O)c1c(C)[nH]c(CCC(=O)Nc2cc(C)ccc2OC)c1C	.	.	-	-	.
COc1ccc(NC(=O)N2CCCC(C(=O)NC(C)C)C2)cc1 (configuration not stated)	-	-	-	-	33
Cc1sc2nc(C3CC3)nc(SCC(=O)N3CCCc4ccccc43)c2c1C	.	.	-	-	-
COC(=O)CSc1nnc(-c2ccc(S(=O)(=O)NCc3cccs3)cc2)o1	-	-	-	-	-
COc1ccc(/C=N/NC(=O)COc2ccc3ccccc3c2)c(C(=O)O)c1OC	-	-	-	-	-
COc1ccc(CC(=O)NCc2cccc(Cl)c2)cc1S(=O)(=O)N1CCOCC1	-	-	.	.	.
Cc1ccccc1CN1CCN(S(=O)(=O)c2ccc(F)cc2)CC1	-	-	-	-	-
COCCN1C(=O)c2ccc(C(=O)O)cc2C1=O	-	-	39	-	-
COc1ccc(-c2cn[nH]c2-c2ccc(OCc3ccc([N+](=O)[O-])cc3)cc2O)cc1	52.3	-	.	.	.
COc1ccc(N=Nc2nc3cc(Br)c(Br)cc3n2C)c(OC)c1	-	-	-	32.5	-
Cc1cccc(CNC(=O)c2ccc(N3Cc4ccccc4Oc4ncccc43)s2)c1	.	.	-	-	.
CCn1cc(S(=O)(=O)CC(=O)Nc2ccc3c(c2)OCCO3)c2ccccc21	52.6	-	-	-	-
CCN1CCN(c2nc(Nc3cccc(C)c3)nc(N)c2[N+](=O)[O-])CC1	-	-	-	-	84.9
Cc1ccc(SCCNS(C)(=O)=O)cc1	-	-	35.9	-	-
COc1ccc(NC(=O)c2ccc(-n3cccn3)c([N+](=O)[O-])c2)cc1	-	-	-	-	45
COc1ccc(S(=O)(=O)N2CCN(C3CCCCCCC3)CC2)cc1	-	-	-	-	34.3!
COc1ccc(N(C(=O)c2ccc(C(C)(C)C)cc2)S(=O)(=O)c2ccc(Cl)cc2)cc1	.	.	-	-	.
COc1ccc(-c2cc(C(F)(F)F)n3nc(C(=O)NCc4ccco4)cc3n2)cc1	-	-	-	-	-
Cc1ccc(C)c(Nc2c(F)c(F)c(F)c(F)c2C(=O)O)c1	-	-	32.5	-	-
COc1ccc(CNC(=O)NCc2ccc(OC)c(OC)c2)cc1OC	-	-	-	-	-
O=C(Nc1cccc(C(=O)O)c1)/C(=C\c1ccccc1)NC(=O)c1ccco1	-	-	.	.	.
COc1cc(C(=O)NCCC(c2ccccc2)c2ccccc2)cc(OC)c1OC	-	-	-	-	-
COc1ccc(C(=O)NCCC2=CCCCC2)cc1OC	-	-	-	-	34.5
O=C(O)c1cc([N+](=O)[O-])cc2c1C=Cc1ccccc1O2	-	-	-	-	-

Source: PubChem BioAssay (National Center for Advancing Translational Sciences (NCATS))
